This note sets out measurements from the OligoGym collection.
Also: reference of the scale not given here.

The first experiment deals with MTDH. As to the kind of experiment: pooled miR-30 sensor sort-seq; sequence = guide strand. Particulars: shRNA.
On to TTAGAAGTGAAGCTCTTTCTTC, for which the sensor-assay potency score (higher = more potent) was -0.219. On the same count and under the same terms, as for TAACTTGAACATTTAGATGAGA, the figure is -0.76; as for TTCTCGGACAGTTTCTTCCGGT, -0.0604; as for TAAATTAAGATCGTTCTTGTTC, 0.14.

In the case of TTCTAATTCTTCTGTGTCCTGT, the sensor-assay potency score (higher = more potent) turned out to be 0.277. On the same count and under the same terms, next, TATTCTTCTTGGAACCAACAGG: -0.744; TTTTGCTTGGTATTTGACTTGG: -0.198.

A further experiment has as its target MTF2. Described as above. Particulars: shRNA.
Sequence TATAGAACAAGGTAAATCCAAA registered a sensor-assay potency score (higher = more potent) of -1.04.

Regarding TAAAACAAGCCATCTGACCATC, the sensor-assay potency score (higher = more potent) is -1.1.

In turn, TACTCTTCTTGACATATTGTAC showed a sensor-assay potency score (higher = more potent) of -0.653. On the same count and under the same terms, as for TTTGGCTTTATGTCCATCCTGT, the figure is 0.854; as for TTGACATATTGTACAGACCATT, -1.28. Still for that read-out and setting: next, TTATCTTTTTGATAGTGCCAAG: -1.55; TTTGCAGCACTGTAGCATCTTC: -0.454; TATTCTGGTCCAGAACTGCAGA: -0.798. Same read-out and setting: as for ATGATTGAGTTGTAACTCCTGA, the figure is -0.17. The sequence TTTTTTTCTATGCCATTGCTTA returned a sensor-assay potency score (higher = more potent) of -0.923. Same read-out and setting: next, TTCCACAAGATACTGCACCTTT: 0.329. Still for that read-out and setting: next, TTTATCTTTTTGATAGTGCCAA: -0.334.

In a further experiment the target is MTFP1. The description is as above. As to conditions: shRNA.
Sequence TAGGAGGTTGACATGAAGCAGG displayed a sensor-assay potency score (higher = more potent) of -1.07.

On to TAGCTCAGCCACACCACCGCCG, for which the sensor-assay potency score (higher = more potent) was -0.967. The same measure, in the same setting: next, TGTTGGGTAGAGCTTGCGCAGG: -1.71; TCCACCGACCTCTCCAGCCTTC: -1.18; TGTCTCTAAGCTTCTGTCCAGC: -0.761.

Sequence TATCGCACCCACGTGTCCCGGT displayed a sensor-assay potency score (higher = more potent) of -0.561. On the same count and under the same terms, next, TAGAGCTTGCGCAGGCTGGAGT: -0.938; TCCGCCAGCACGTAGGAGCTGG: -1.34. On the same count and under the same terms, next, TTTGTCAATGGCATCCGCCAGC: -0.615; TCAGCCACACCACCGCCGCTGG: -1.36. Same read-out and setting: next, TTGTCTCTAAGCTTCTGTCCAG: -0.49; TTGGACACCAGGGAGCCAGGTG: -0.945.

The next experiment has as its target MTG1. The description is as above. As to conditions: shRNA.
In turn, TTCTCTTTTCGGTGGTAGCGGT displayed a sensor-assay potency score (higher = more potent) of -0.857. Same read-out and setting: as for TTCTCCTTCTAAGTGTTGCATA, the figure is -0.79; as for TCATCCTTTACACAGTTGGTAA, -1.44.

Take TTATAGCTTTAACTCCTTCTGA: the sensor-assay potency score (higher = more potent) was -0.275.

In turn, TATAGCTTTAACTCCTTCTGAG showed a sensor-assay potency score (higher = more potent) of -0.0288. On the same count and under the same terms, next, TAAGTGTTGCATAATTTTCTGC: 0.0697; TTGGACATCACAGCTCTGGTGA: -0.544. Same read-out and setting: next, TTTGTTGAGGGTGTACAGCAGG: -0.227. On the same count and under the same terms, as for ATTTTGGACATCACAGCTCTGG, the figure is -0.514.
